Data: PubChem BioAssay
Activity calls are given as the source filed them. Unless noted, the rule behind the calls is not given here.

Tests used:
[1] = compounds binding Alexa647 anti-His antibody – biochemical, small-molecule microarray, 635 nm fluorescence, artefact control for SMM control protein annotation, primary screen (AID 1128); conditions: higher = more signal;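 note: score merges feature fluorescence with signal-to-noise for each printed compound spot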
[2] = tested on: Human papillomavirus type 1a E7 protein (residues 1-88); assay: HPV1a E7 small-molecule binders, primary screen, biochemical, small-molecule microarray, residues 1-88, 635 nm (AID 1129); conditions: small-molecule microarray binding, fluorescence 635 nm; higher = more signal
[3] = target: Focal adhesion kinase 1 (Homo sapiens) (UniProt Q05397); assay: PTK2 protein binding on printed compound slides – biochemical, small-molecule microarray, 635/667 nm fluorescence, BSA, DTT, primary screen (AID 1130); conditions: 635 nm fluorescence, higher = more signal;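 note: composite of spot emission at 667 nm and signal to noise over triplicate slides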
[4] = tested on: Fibrinogen (Alexa647-labelled); assay: Alexa647-fibrinogen binding to printed small molecules – biochemical, small-molecule microarray, 635/667 nm fluorescence, artefact control for SMM control-protein annotation, profiling panel (AID 1131); conditions: fibrinogen-A647 binding fluorescence, higher = more signal;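 note: z-score merges 667 nm fluorescence with per-spot signal-to-noise over triplicate slides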
[5] = target: Follistatin (Homo sapiens) (UniProt P19883); assay: FST protein binding to printed compounds – biochemical, small-molecule microarray, 635/667 nm fluorescence, primary screen (AID 1132); conditions: 635 nm fluorescence, higher = more signal
[6] = target: Fibroblast growth factor 2 (Homo sapiens) (UniProt P09038); assay: basic fibroblast growth factor binding to printed compounds – biochemical, small-molecule microarray, 635/667 nm fluorescence, primary screen (AID 1133); conditions: FGF2, fluorescence 635/667, higher = more signal
[7] = JC-1 mitochondrial potential readout, lung cancer cells – cell-based, A549, JC-1 fluorescence, basal, 24 h, 100 nL, profiling panel (AID 1138); conditions: higher = more signal;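 note: A549 lung adenocarcinoma cells under basal conditions with no added stimulus; test concentration not given here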
[8] = tested on: Lefty1; assay: Lefty1 protein binding to printed compounds – biochemical, small-molecule microarray, 635/667 nm fluorescence, primary screen (AID 1139); conditions: fluorescence 635/667, higher = more signal
[9] = tested on: wheat germ agglutinin (Triticum aestivum), Alexa647-labelled; assay: Alexa647-WGA lectin binding to printed small molecules – biochemical, small-molecule microarray, 635/667 nm fluorescence, artefact control for SMM control-protein annotation, profiling panel (AID 1140); conditions: WGA-A647 binding, 635 nm fluorescence, higher = more signal;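 note: score merges 667 nm feature emission with signal to noise over triplicate slides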
[10] = target: Luciferin 4-monooxygenase (Photinus pyralis) (UniProt P08659); assay: inhibition of purified Photinus pyralis luciferase – biochemical, luminescence, purified enzyme, 2006 set, primary screen (AID 1141); conditions: purified firefly luciferase, SteadyGlo luminescence, 30 min; higher = more signal, called active from +8 up or from −8 down;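 note: cell-free assay with purified firefly luciferase at 100 ng per well in PBS; test concentration not given here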
[11] = tested on: Wnt5a (protein binding on small-molecule microarray); assay: small molecules binding Wnt5a protein – biophysical, small-molecule microarray, 635/667 nm fluorescence, primary screen (AID 1142); conditions: 635 nm fluorescence, higher = more signal;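 note: fluorescence read at 667 nm with signal to noise per printed feature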
[12] = ATP-based viability of Huh7 replicon cells – cell-based, CellTiter-Glo luminescence, basal, 48 h, cytotoxicity control for HCV replication inhibitor project, primary screen (AID 1143); conditions: higher = more signal, called active from +8 up or from −8 down;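 note: Huh7 hepatoma cells carrying a hepatitis C replication reporter with no stimulus; test concentration not given here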
[13] = Pseudomonas biofilm growth suppression – PAO1 strain, BacTiter-Glo luminescence, LB-PBS, primary screen (AID 1144); conditions: P. aeruginosa PAO1 biofilm, 12 h, higher = more signal
[14] = basal CRE-LacZ reporter activity in PC12 – cell-based, unstimulated, primary screen (AID 1145); conditions: no forskolin, luminescence, 4.5 h, higher = more signal, called active from +8 up or from −8 down
[15] = forskolin-driven CRE-LacZ activity in PC12 – cell-based, CRE-LacZ reporter, forskolin-stimulated, primary screen (AID 1146); conditions: luminescence, 4.5 h, higher = more signal, called active from +8 up or from −8 down;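 note: PC12 cells with 6xCRE LacZ reporter stimulated by forskolin 10 µM; beta-galactosidase reporter signal reflecting CREB driven transcription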
[16] = target: Streptavidin (Streptomyces avidinii) (UniProt P22629); assay: compounds binding control protein streptavidin – biophysical, small-molecule microarray, 635/667 nm fluorescence, artefact control for SMM compound annotation, primary screen (AID 1147); conditions: higher = more signal;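 note: signal reflects streptavidin binding to arrayed compounds as a control protein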
[17] = probe aInhba binding on compound microarray – biochemical, small-molecule microarray, 635/667 nm fluorescence, primary screen (AID 1148); conditions: higher = more signal;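 note: score merges 667nm spot fluorescence with signal-to-noise for antibody binding to printed compounds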
[18] = target: Torsin-1A (Homo sapiens) (UniProt O14656); assay: TOR1A wild-type binding on microarray – cell lysate, small-molecule microarray, lysate, 635/667 nm, primary screen (AID 1149); conditions: COS7 hTOR1A-WT lysate, 635 nm fluorescence, higher = more signal
[19] = target: Torsin-1A (Homo sapiens) (UniProt O14656); assay: torsin A mutant lysate binding on microarrays – cell lysate, small-molecule microarray, COS7 lysate, 635/667 nm fluorescence, primary screen (AID 1150); conditions: COS7 hTOR1A mutant lysate, 635 nm fluorescence, higher = more signal;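 note: score pools 667 nm emission and signal to noise measuring lysate protein binding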
[20] = tested on: Sonic hedgehog protein (Shh); assay: Sonic hedgehog microarray binding compounds – biochemical, small-molecule microarray, 635/667 nm fluorescence, primary screen (AID 1151); conditions: 635 nm fluorescence, higher = more signal;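 note: Shh protein binding to compounds spotted on small-molecule microarray slides; score combines spot fluorescence intensity with signal-to-noise across triplicate slides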

Focal adhesion kinase 1 (Homo sapiens), sequence (Q05397 whole entry, looked up): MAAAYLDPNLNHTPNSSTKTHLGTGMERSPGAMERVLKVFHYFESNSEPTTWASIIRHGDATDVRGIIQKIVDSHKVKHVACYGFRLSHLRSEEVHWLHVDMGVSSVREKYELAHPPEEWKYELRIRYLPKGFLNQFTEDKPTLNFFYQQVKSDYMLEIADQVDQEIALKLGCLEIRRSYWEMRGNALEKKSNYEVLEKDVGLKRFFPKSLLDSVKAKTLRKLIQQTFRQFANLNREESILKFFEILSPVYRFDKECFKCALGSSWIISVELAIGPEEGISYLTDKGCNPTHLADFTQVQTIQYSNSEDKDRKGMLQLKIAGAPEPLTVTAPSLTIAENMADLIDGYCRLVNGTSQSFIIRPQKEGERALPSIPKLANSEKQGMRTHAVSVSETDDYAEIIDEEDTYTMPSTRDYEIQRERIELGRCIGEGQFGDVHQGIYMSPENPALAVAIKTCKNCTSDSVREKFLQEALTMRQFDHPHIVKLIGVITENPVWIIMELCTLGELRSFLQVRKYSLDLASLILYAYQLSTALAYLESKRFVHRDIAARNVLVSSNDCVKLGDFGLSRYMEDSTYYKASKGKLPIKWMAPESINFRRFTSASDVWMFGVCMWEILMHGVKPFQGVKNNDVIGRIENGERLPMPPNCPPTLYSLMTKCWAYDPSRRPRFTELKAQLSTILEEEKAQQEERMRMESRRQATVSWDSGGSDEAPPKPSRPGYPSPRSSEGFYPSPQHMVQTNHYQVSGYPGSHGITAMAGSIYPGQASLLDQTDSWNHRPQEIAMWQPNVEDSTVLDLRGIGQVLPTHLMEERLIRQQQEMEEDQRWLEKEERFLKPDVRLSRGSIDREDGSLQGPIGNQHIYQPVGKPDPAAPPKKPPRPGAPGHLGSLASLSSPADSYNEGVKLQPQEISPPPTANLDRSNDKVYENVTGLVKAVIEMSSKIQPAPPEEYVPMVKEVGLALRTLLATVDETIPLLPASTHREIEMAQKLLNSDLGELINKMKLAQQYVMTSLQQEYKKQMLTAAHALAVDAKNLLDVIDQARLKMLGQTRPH
Streptavidin (Streptomyces avidinii), sequence (P22629 whole entry, looked up): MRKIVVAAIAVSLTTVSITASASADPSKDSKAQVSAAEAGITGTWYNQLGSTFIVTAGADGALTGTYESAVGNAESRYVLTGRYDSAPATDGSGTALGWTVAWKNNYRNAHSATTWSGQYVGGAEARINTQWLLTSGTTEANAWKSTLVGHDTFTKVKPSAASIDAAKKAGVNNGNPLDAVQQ
Luciferin 4-monooxygenase (Photinus pyralis), sequence (P08659 whole entry, looked up): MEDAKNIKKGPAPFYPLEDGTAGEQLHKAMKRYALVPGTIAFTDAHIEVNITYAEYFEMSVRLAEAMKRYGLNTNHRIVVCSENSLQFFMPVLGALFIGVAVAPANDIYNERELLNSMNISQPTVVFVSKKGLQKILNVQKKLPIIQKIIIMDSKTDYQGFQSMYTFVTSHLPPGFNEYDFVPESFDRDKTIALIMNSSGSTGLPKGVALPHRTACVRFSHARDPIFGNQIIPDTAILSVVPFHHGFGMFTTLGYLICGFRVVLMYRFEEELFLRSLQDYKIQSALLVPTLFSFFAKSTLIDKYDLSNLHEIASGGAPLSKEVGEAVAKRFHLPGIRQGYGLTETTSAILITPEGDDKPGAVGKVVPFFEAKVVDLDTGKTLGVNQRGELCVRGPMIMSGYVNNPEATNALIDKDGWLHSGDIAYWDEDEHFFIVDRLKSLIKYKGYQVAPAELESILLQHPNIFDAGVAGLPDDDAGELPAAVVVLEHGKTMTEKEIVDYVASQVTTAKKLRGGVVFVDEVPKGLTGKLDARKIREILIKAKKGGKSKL
Fibroblast growth factor 2 (Homo sapiens), sequence (P09038 whole entry, looked up): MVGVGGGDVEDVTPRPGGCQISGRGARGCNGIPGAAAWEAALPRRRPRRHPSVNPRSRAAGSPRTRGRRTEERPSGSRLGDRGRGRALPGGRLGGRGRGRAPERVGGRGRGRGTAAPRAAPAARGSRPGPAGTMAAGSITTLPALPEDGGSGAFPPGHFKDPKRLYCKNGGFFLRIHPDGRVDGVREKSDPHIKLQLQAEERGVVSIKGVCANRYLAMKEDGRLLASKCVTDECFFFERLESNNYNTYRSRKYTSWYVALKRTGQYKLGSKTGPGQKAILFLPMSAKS
Follistatin (Homo sapiens), sequence (P19883 whole entry, looked up): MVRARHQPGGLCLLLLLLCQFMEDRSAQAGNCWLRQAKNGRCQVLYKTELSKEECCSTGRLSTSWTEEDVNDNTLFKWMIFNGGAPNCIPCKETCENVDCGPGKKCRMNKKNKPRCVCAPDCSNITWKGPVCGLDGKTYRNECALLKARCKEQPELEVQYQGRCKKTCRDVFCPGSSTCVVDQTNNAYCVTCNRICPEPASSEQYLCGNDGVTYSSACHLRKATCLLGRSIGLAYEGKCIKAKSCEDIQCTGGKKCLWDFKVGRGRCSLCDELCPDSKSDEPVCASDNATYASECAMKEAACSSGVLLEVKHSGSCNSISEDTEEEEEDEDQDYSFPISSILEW
Torsin-1A (Homo sapiens), sequence (O14656 whole entry, looked up): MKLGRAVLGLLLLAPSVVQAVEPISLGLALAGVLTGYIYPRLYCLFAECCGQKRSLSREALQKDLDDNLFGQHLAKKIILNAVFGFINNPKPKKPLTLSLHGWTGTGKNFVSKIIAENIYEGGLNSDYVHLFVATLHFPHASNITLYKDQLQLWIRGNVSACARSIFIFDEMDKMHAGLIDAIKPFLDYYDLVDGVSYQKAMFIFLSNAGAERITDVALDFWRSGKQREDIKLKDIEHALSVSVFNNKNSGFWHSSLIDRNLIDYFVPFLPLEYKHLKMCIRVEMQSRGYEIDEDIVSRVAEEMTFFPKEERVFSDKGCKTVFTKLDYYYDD

Structure (SMILES)	composite z-score [1]	composite z-score [2]	composite z-score [3]	composite z-score [4]	composite z-score [5]	composite z-score [6]	z-score [7]	composite z-score [8]	composite z-score [9]	z-score [10]	composite z-score [11]	z-score [12]	z-score [13]	z-score [14]	z-score [15]	composite z-score [16]	composite z-score [17]	composite z-score [18]	composite z-score [19]	composite z-score [20]
NCCCCCNC(=O)[C@H]1C[C@H]2C(=O)NCC(=O)N2[C@H]1c1cccc(OCCO)c1	0.524	0.817	0.369	0.909	1.26	1.08	0.431	1.5	0.739	0.199 (inactive)	0.584	0.241 (inactive)	-0.147 (inactive)	-1.08 (inactive)	0.0161 (inactive)	0.579	-0.144	0.483	0.727	2.01
[N-]=[N+]=Nc1ccccc1[C@@H]1OC(c2ccc(OCCCO)cc2)=N[C@]1(CCS(=O)(=O)c1ccccc1)C(=O)N1CCOCC1	1.48	1.26	0.488	1.02	1.33	0.544	1.13	0.541	1.3	-12.9 (active)	1.3	-2.26 (inactive)	-0.199 (inactive)	1.8 (inactive)	-1.49 (inactive)	1.52	0.165	0.46	1.63	-0.29
O=C1[C@]2(CO)C=C(Br)[C@@H](C[C@@H]2c2ccccc2)[C@@]12CO2	0.123	-0.769	-0.0687	0.262	0.518	0.118	0.116	0.748	0.492	0.969 (inactive)	-0.165	-0.296 (inactive)	-0.547 (inactive)	1.12 (inactive)	3.94 (inactive)	1.26	-0.237	-0.619	0.0294	0.344
COC(=O)[C@@]1(Cc2ccc(F)cc2)[C@H]2c3cc(C(=O)N(C)C)n(CCc4ccccn4)c3C[C@H]2CN1C(=O)c1ccccc1	1.47	1.25	0.994	0.0039	0.78	0.0791	-0.201	0.221	-0.108	2.76 (inactive)	1.9	-1.86 (inactive)	-0.604 (inactive)	0.39 (inactive)	-0.038 (inactive)	-0.0936	1.14	1.23	0.948	-0.154
O=C1O[C@@H](c2ccccc2)[C@@H](c2ccccc2)N2[C@@H](c3ccc(OCCO)cc3)[C@]3(C(=O)Nc4ccc(C#CC5=CCCCC5)cc43)[C@@H](C(=O)O)[C@H]12	1.42	1.01	1.31	0.865	0.878	0.34	-2.48	0.46	0.997	-6.59 (inactive)	0.411	-2.22 (inactive)	-0.761 (inactive)	-0.348 (inactive)	7.68 (inactive)	1.22	0.0895	0.0714	0.97	0.658
COc1cc2c(cc1O)C(C)N(Cc1cccc(OC(F)(F)F)c1)CC2 (stereo not given)	1.72	1.13	-0.135	0.966	0.659	-0.258	-0.681	0.108	0.984	1.35 (inactive)	0.475	-0.842 (inactive)	-0.334 (inactive)	0.506 (inactive)	1.66 (inactive)	0.395	0.0528	1.7	1.91	0.204
[N-]=[N+]=Nc1ccccc1[C@H]1OC(c2ccc(OCCCO)cc2)=N[C@@]1(CCS(=O)(=O)c1ccccc1)C(=O)O	1.2	0.478	0.042	0.773	0.395	0.174	-1.72	-0.782	0.85	-12.4 (active)	0.296	-1.06 (inactive)	0.713 (inactive)	1.29 (inactive)	-0.197 (inactive)	0.433	0.0516	-0.363	1.13	-0.721
C=CC(COC(C)=O)NS(=O)(=O)c1ccc(Br)cc1 (stereo not given)	0.192	0.971	-0.271	0.596	0.902	0.608	0.499	0.673	0.0285	-0.481 (inactive)	0.136	0.0481 (inactive)	0.465 (inactive)	2.39 (inactive)	1.33 (inactive)	0.923	-0.105	0.211	0.385	0.948
CC(C)N1C(=O)[C@@]2(c3ccc([N+](=O)[O-])cc3)CC(=O)N(CC34CC5CC(CC(C5)C3)C4)[C@@H]2c2ccc(CO)cc21	-0.193	-1.05	-0.553	-1.1	0.0163	-0.934	0.58	0.0347	1.23	-0.322 (inactive)	-0.61	-0.36 (inactive)	-0.292 (inactive)	0.452 (inactive)	-0.41 (inactive)	-0.842	0.195	-1.81	-0.858	0.453
C#CCN(C(/C=C/c1ccccc1)CO)C(C(=O)O)c1ccccc1 (stereo not given)	-0.375	-1.19	0.492	0.116	-0.523	-0.354	-1.04	-0.346	-0.0819	-0.104 (inactive)	0.0265	-3.59 (inactive)	1.13 (inactive)	-0.0487 (inactive)	-0.53 (inactive)	0.18	0.0391	-0.407	-0.959	-0.514
